Here are results for 40 compounds from PubChem BioAssay (NCI).

Compounds without any hit were thinned out: in the full panel of roughly 83,000, 20% have a hit.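 Cells were grown in 96-well plates and exposed to the test compound at a single concentration for 48 hours; results are reported as percent growth, with values below 10 considered active.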 Values without a mark were called inactive. Calls of active or inactive are those of the source.

In the assay the test system is SN12C renal. As to the kind of experiment: NCI-60 one-dose screen, 48 h (100 = growth as untreated, 0 = no growth, -100 = all killed). The note with it: 10 µM unless noted. As for the experimental part:
Growth inhibition of the SN12C human tumor cell line is measured as a screen for anti-cancer activity. Cells are grown in 96 well plates and exposed to the test compound for 48 hours. Compounds are tested at a single concentration, which is 10^-5 M for most compounds. The reported endpoint is percent growth (GI% or GIPRCNT), where numbers from 0 - 100% represent growth inhibition, and numbers from -100% - 0 represent cell death. For example, a value of 40 represents 60% growth inhibition. A value of 0 means no net growth occurred over the course of the experiment. A value of -40 indicates 40% of cells at the beginning of the experiment died by the end of the experiment. A value of -100 means all cells are dead at the end of the experiment.
NCI-60 Human Tumor Cell Lines Screen was performed using the standard one-dose NCI protocol, which is described in more detail at https://dtp.cancer.gov/discovery_development/nci-60/default.htm.
Compounds with GIPRCNT values below 10 were considered active. Activity score was based on GIPRCNT using the following formula: […]
Score is 0 for GIPRCNT values of 100 or above, 50 for GIPRCNT values of 0, and 100 for GIPRCNT values of -100.
For `CCN1CCN(C(=O)[C@]23CCC(C)(C)C[C@H]2C2=CC[C@@H]4[C@@]5(C)Cc6c([nH]c7ccccc67)C(C)(C)[C@@H]5CC[C@@]4(C)[C@]2(C)CC3)CC1`, the growth is 81.7%. For the compound `Nc1ccccc1NC(=O)c1ccc(NC(=O)C/C=C/c2cccnc2)cc1`, the growth is 29.1%. The result for `CS(=O)(=O)Nc1cc(-c2ccc3ncc(C#N)c(NCc4ccccc4)c3c2)cnc1Cl` reads 7.64% (active). Turning to `Cc1ccc(-c2cc3nc(C(Cl)Cl)nc(-c4cccs4)n3n2)cc1`, the growth is 85.9%. Next, `CCOC(=O)c1c(N)c(C#N)cn1-c1cc(OC)c(OC)c(OC)c1`: 101%; `Cc1nn(-c2ccccc2)c2ncnc(N/N=C/c3ccccc3O)c12`: 8.87% (active); `O=C(NNc1nc2cc(F)cc(F)c2n2cccc12)c1cnccn1`: 25.5%. The result for `COc1ccc([C@@H]2[C@@H](O)C(=O)N2c2cc(OC)c(OC)c(OC)c2)cc1F` reads 28.7%; that for `NS(=O)(=O)c1ccc(Nc2nc(N/N=C/c3ccc(Cl)cc3)nc(Nc3ccccc3)n2)cc1`, 81.6%; that for `C/C(=N\O)[C@H]1C[C@]23CC[C@]4(C)[C@H](CC[C@@H]5[C@@]6(C)CC/C(=N/O)C(C)(C)[C@@H]6CC[C@]54C)[C@H]2[C@H](C)C1(C)OC3`, 91.5%. On to `O=c1c2ccccc2nc(COc2ccccc2)n1NS(=O)(=O)c1ccc(Cl)cc1`, for which the growth was 76.6%. The result for `O=C(CNc1nc(-c2cccc([N+](=O)[O-])c2)cs1)Nc1cccc([N+](=O)[O-])c1` reads -4.54% (active); that for `O=C(Nc1nc2ccc([N+](=O)[O-])cc2s1)Nc1ccccc1Br`, 23.4%. The result for `CC[C@]12C=CCN3CC[C@@]4(c5cc(NC(=O)COc6cc(O)c7c(=O)cc(-c8ccccc8)oc7c6)c(OC)cc5N(C)[C@H]4[C@@](O)(C(=O)OC)[C@@H]1OC(C)=O)[C@@H]32` reads -75.4% (active); that for `COc1cc2nc(Cl)nc(Nc3cccc(C4=Nc5c(N)nc(N)nc5NC(c5ccc(Br)cc5)C4)c3)c2cc1OC` (stereo not given), 99%. The result for `Cc1ccc2c(c1)C(=O)/C(=C/c1cccc(F)c1)S2` reads 101%; that for `CCOC(=O)c1c(NC(=O)c2ccccc2C(F)(F)F)sc2c1CCC(=O)C2`, 25.8%. As for `CC(C)(C)c1ccc(C(=O)Nc2sc3c(c2C(N)=O)CCC(O)C3)cc1` (stereo not given), the growth was 74.8%.

`CCNC(=O)N1CCc2cc(OC)c(OCCc3ccc(OC)c(N)c3)cc2C1c1cc(C)c(C)cc1C` (stereo not given): the growth was 39.4%.

With `O=S(=O)(NCCNc1nccc(-n2cnc3ccccc32)n1)c1ccc(Br)cc1`, the growth was 91.5%. In the case of `O=C(Nc1ccc(Br)cc1)Nc1nc2ccc([N+](=O)[O-])cc2s1`, the growth is 4.21% (active). Next, `COc1c(N2CC3CCCNC3C2)c(F)cc2c(=O)c(C(=O)N/N=C/c3ccc(N(C)C)cc3)cn(C3CC3)c12` (stereo not given): 65.5%; `O=S(=O)(NCCCNc1nccc(-c2[nH]c(-c3ccccc3)nc2-c2ccc(Cl)c(O)c2)n1)c1cccc(F)c1`: 68.2%. The result for `COc1ccc(C(=O)c2c(N)c(C#N)cn2-c2ccccc2OC)cc1` reads 45.1%; that for `C=CCn1c(SCC(=O)Nc2ccc(C(=O)/C=C/c3cc(OC)c(OC)c(OC)c3)cc2)nnc1-c1c[nH]c2ccccc12`, 34.1%; that for `Cc1noc(C)c1CSc1nc2ccccc2n1-c1ccccc1`, 81.4%.

Consider `CC1(COc2ccc3ncc(C#Cc4cncc(C(=O)Nc5cccc(C(F)(F)F)c5)c4)n3n2)COC1`, for which the growth is 61.9%. The result for `O=C(CSc1nc2ccccc2c(=O)n1-c1ccccc1)Nc1cccc(C(=O)/C=C/c2ccccc2Cl)c1` reads 102%; that for `Nc1ccccc1NC(=O)c1ccc(NC(=O)C/C=C/c2cccnc2)cn1`, 25.2%; that for `C=C(C)[C@@H]1CC[C@]2(C(=O)NCCCCCN(CCC#N)CCC#N)CC[C@]3(C)[C@H](CC[C@@H]4[C@@]5(C)CCC(=O)C(C)(C)[C@@H]5CC[C@]43C)[C@@H]12`, 89.3%. The result for `Cc1ccc(C2=NN(C)C(=O)C3(CCCC3)C2)cc1` reads 101%; that for `Clc1nc2ccccc2nc1-c1nnc(C2CCCCC2)o1`, 101%. As to `COc1cc(OC)c(/C=C/S(=O)(=O)Cc2ccc(OC)c(NC(=O)CCC(=O)NO)c2)c(OC)c1`, the growth is 22.7%. Turning to `C#C[C@]1(O)CC[C@H]2[C@@H]3CC=C4c5sc(-c6ccc(C)cc6)nc5CC[C@]4(C)[C@H]3CC[C@@]21C`, the growth is 59%.

Take `O=C(CCC(=O)N1CCOCC1)OCCCCCCSc1ccc([N+](=O)[O-])c2nonc12`: the growth was -74.7% (active). As to `Nc1nc(-c2cccc([N+](=O)[O-])c2)c(N=Nc2cccc([N+](=O)[O-])c2)s1`, the growth is 22.5%. In the case of `NS(=O)(=O)c1ccc(Nc2nc(N/N=C/CCc3ccccc3)nc(Nc3ccccc3)n2)cc1`, the growth was 105%. Next, `Cn1ccnc1C(=O)/C=C/c1ccc(CNC(=O)c2ccc(S(F)(F)(F)(F)F)cc2)cc1`: 25.6%; `COc1ccc(C(=O)CSc2nc3c(c(Nc4ccc(S(N)(=O)=O)cc4)n2)CCCC3)cc1`: 89.9%. Next, `CCOC(=O)c1c(Nc2ccccc2)nn2c(-c3ccc(Cl)cc3)ccnc12`: 83.9%.
